Experimental data: PubChem BioAssay AID743395 (Broad Institute, 2014)
Screen size: about 1,200 compounds; about 480 (40%) were called active. No rule for the calls is given here. So high a share suggests a set chosen from earlier hits. These entries were drawn from the full list. Measured potencies and affinities stand elsewhere.

Assay: HepG2 cell cytotoxicity, dose response, cytotoxicity control, CellTiter-Glo luminescence, cherry-pick, set 2 (AID 743395)
Details: HepG2 viability, CellTiter-Glo ATP luminescence, 72 h; series mostly up to 26 µM

Structure (SMILES)	outcome
CO[C@@H](CN(C)S(=O)(=O)c1ccc(C)cc1)[C@H](C)CN([C@@H](C)CO)S(=O)(=O)c1cccc(Cl)c1	inactive
O=C(Cc1ccccn1)NCC[C@@H]1CC[C@H](NC(=O)Nc2ccc(C(F)(F)F)cc2)[C@@H](CO)O1	inactive
O=C(O)c1ccccc1-c1nc(-c2ccccc2)c(-c2ccccc2)[nH]1	inactive
O=C(NCc1ccccc1)C(c1ccc(-c2ccccc2)cc1)n1c(=O)c(-c2cc3ccccc3[nH]2)nc2ccccc21 (configuration not stated)	inactive
COc1cc2c(cc1OC)C(c1cccs1)N(C(=O)c1cccnc1)CC2 (configuration not stated)	inactive
Cc1cc(C(=O)CN2CCN(CC(=O)Nc3ccc(F)cc3)CC2)c(C)n1C1CC1	inactive
CCOc1ccc(C(=O)NCC(=O)N2CCN(Cc3ccccc3)CC2)cc1	inactive
CCCOc1ccc(C(=O)CCCC(=O)c2ccc(OCCC)cc2)cc1	inactive
CN1/C(=C\C=C2/SC(=S)N(CC(=O)O)C2=O)C(C)(C)c2ccccc21	inactive
C=CCN(CC=C)C(=S)Nc1ccc(OC)c(OC)c1	inactive
Cc1ccc(CNC(=O)COC(=O)c2ccc(S(=O)(=O)N(C)C)cc2)cc1	inactive
CCOc1ccc(C(=O)NNC(=O)CCNC(=O)c2ccc(Br)cc2)cc1OC	inactive
Cc1nnc(NC(=O)CSc2nccn2-c2cccc(C)c2C)s1	inactive
Cc1cc(Br)c(NC(=O)C(C)Sc2nnnn2C)c(Br)c1 (configuration not stated)	inactive
NS(=O)(=O)c1ccc(NNC(=O)c2ccc(Br)o2)c([N+](=O)[O-])c1	inactive
CC(C)NC(=O)c1ccc(COc2cccc3ccccc23)o1	inactive
Cc1cc(C(=O)NNC(=O)c2ccc(Cl)c(S(N)(=O)=O)c2)c(C)o1	inactive
Cc1ccc(S(=O)(=O)N2CCOCC2)cc1NC(=O)CSc1n[nH]c(N)n1	inactive
O=C(Nc1ccccc1F)N1C[C@H]2[C@@H](c3ccccc31)[C@@H](CO)N2C(=O)c1ccccn1	inactive
COc1ccccc1NS(=O)(=O)c1cc(C(=O)N2CCCCCC2)ccc1C	inactive
COc1ccccc1NS(=O)(=O)c1cc(N=N/C(C(=O)Nc2ccc(Cl)cc2)=C(/C)O)ccc1C	inactive
Cc1ccc(C(=O)NNC(=O)c2ccc(S(=O)(=O)N3CCCCC3)cc2)cc1	inactive
O=C(NC(=S)Nc1ccc(-c2ccccc2)cc1)c1ccccc1	inactive
COc1ccccc1N1CC(C(=O)Nc2ccc(S(=O)(=O)N3CCCC3)cc2)CC1=O (configuration not stated)	inactive
CNC(=O)C1CC(=O)N(c2ccc(OCC(=O)Nc3ccccc3)cc2)C1 (configuration not stated)	inactive
COc1ccc(C2=NOC(C(=O)NCc3ccccc3)C2)cc1 (configuration not stated)	inactive
COc1ccc(Cc2nnc(NC(=O)c3ccc(F)cc3)s2)cc1OC	inactive
